Inconclusive results are not listed. The source made the active and inactive calls. The calls were made as follows, unless noted: active = hit-call score of the fitted dose curve at least 0.9, where 1 is the maximum; inactive = score below 0.9.
Legend:
[1] = ATG_PBREM_CIS: Attagene CIS-FACTORIAL HepG2 Assay for human Phenobarbital-responsive Enhancer Module (PBREM) (AID 2282955); conditions: HepG2 PBREM cis-reporter, Attagene multiplexed transcription; actives raise or lower the signal
In short: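 HepG2 cells transiently transfected with multiple cis-regulated reporter units measure endogenous transcription factor activity; 24 h compound exposure. Reporter mRNA quantified by RT-PCR, fluorescent labelling, HpaI digestion and capillary electrophoresis; bidirectional fit versus DMSO.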

[2] = target: Paired box protein Pax-6 (Homo sapiens) (UniProt P26367); test: ATG_Pax6_CIS: Attagene CIS-FACTORIAL HepG2 Assay for human Paired Box 6 (PAX6) (AID 2282956); conditions: HepG2 CIS-FACTORIAL PAX6 reporter transcription, RNA readout; actives raise or lower the signal
In short: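 Readout: reporter transcript fluorescence after RT-PCR and capillary electrophoresis. Cells: HepG2, transiently transfected with cis-regulated MRTUs. Exposure 24 h. Gain or loss of signal fitted bidirectionally relative to DMSO.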

[3] = ATG_PXRE_CIS: Attagene CIS-FACTORIAL HepG2 Assay for human Pregnane X Receptor Element (PXRE) (AID 2282957); conditions: HepG2 Attagene CIS-FACTORIAL PXRE reporter, mRNA; actives raise or lower the signal
In short: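 Endogenous transcription factor activity in HepG2 was gauged through induction of reporter mRNA driven by a cis-regulating promoter element, sampled 24 h post-treatment. Activity was fitted in both directions against DMSO negative control.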

[4] = ATG_PPRE_CIS: Attagene CIS-FACTORIAL HepG2 Assay for human Peroxisome Proliferator-activated Response Element (PPRE) (AID 2282958); conditions: HepG2 PPRE cis-element reporter, Attagene transcription factor profiling; actives raise or lower the signal
In short: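 HepG2 cells are transiently transfected with multiplexed cis-promoter reporter units to report endogenous PPAR activity. After 24 h dosing, reporter mRNA is read by RT-PCR and capillary electrophoresis. Fitting is bidirectional against DMSO.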

[5] = ATG_Sox_CIS: Attagene CIS-FACTORIAL HepG2 Assay for human SRY-box transcription factor (SOX) (AID 2282960); conditions: HepG2 Attagene cis-factorial SOX reporter, mRNA; actives raise or lower the signal
In short: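 HepG2 cells transiently transfected with multiple cis-regulated reporter units, then dosed for 24 h. Reporter mRNA quantified by RT-PCR, fluorescent labelling, HpaI digestion and capillary electrophoresis; bidirectional fit versus DMSO.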

[6] = target: Transcription factor Sp1 (Homo sapiens) (UniProt P08047); test: ATG_Sp1_CIS: Attagene CIS-FACTORIAL HepG2 Assay for human Specificity Protein 1 (Sp1) (AID 2282961); conditions: HepG2 Sp1 cis-reporter transcription, actives raise or lower the signal
In short: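 HepG2 cells transiently transfected with multiplexed cis-regulated reporter constructs, chemical exposure 24 h. Reporter mRNA quantified by RT-PCR with capillary electrophoresis; bidirectional fit relative to DMSO.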

[7] = ATG_SREBP_CIS: Attagene CIS-FACTORIAL HepG2 Assay for human Sterol Regulatory Element Binding (SREBP) (AID 2282962); conditions: HepG2 Attagene cis-factorial SREBP reporter, mRNA; actives raise or lower the signal
In short: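 Readout: fluorescent reporter-transcript peaks resolved by capillary electrophoresis after RT-PCR. Cells were human HepG2 carrying transfected cis-promoter reporter constructs, dosed for 24 h. Gain or loss of signal was fitted against DMSO controls.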

[8] = target: Signal transducer and activator of transcription 3 (Homo sapiens) (UniProt P40763); test: ATG_STAT3_CIS: Attagene CIS-FACTORIAL HepG2 Assay for human Signal Transducer and Activator of Transcription 3 (STAT3) (AID 2282963); conditions: HepG2, Attagene cis-factorial STAT3 reporter transcription; actives raise or lower the signal
In short: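 Uses human liver HepG2 transiently carrying cis-regulated reporter transcription units. Following 24 h dosing, reporter mRNA induction was detected by RT-PCR and capillary electrophoresis, analysed bidirectionally versus DMSO.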

[9] = ATG_TA_CIS: Attagene CIS-FACTORIAL HepG2 Assay for human TA Basal Promoter (AID 2282964); conditions: HepG2 Attagene CIS-factorial TA basal promoter reporter; actives raise or lower the signal
In short: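 Transient MRTU transfection of HepG2 preceded 24 h compound exposure. Reporter mRNA levels were then read by RT-PCR with capillary electrophoresis, and this background-control endpoint was fitted bidirectionally to DMSO.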

[10] = ATG_TCF_b_cat_CIS: Attagene CIS-FACTORIAL HepG2 Assay for human T-Cell-Factor with beta-catenin (TCF/b-cat) (AID 2282965); conditions: HepG2 TCF/beta-catenin cis-reporter transcription, actives raise or lower the signal
In short: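 HepG2 cells transiently transfected with multiple cis-promoter-regulated reporter transcription units, so endogenous transcription factor activity is measured. Reporter mRNA read 24 hours after dosing by RT-PCR, fluorescent labelling and capillary electrophoresis; bidirectional fitting against DMSO.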

[11] = ATG_TAL_CIS: Attagene CIS-FACTORIAL HepG2 Assay for human TAL Basal Promoter (AID 2282966); conditions: HepG2 Attagene cis-factorial TAL promoter reporter; actives raise or lower the signal;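 also: background control endpoint measuring basal TAL promoter reporter mRNA not a specific factor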
In short: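 Endogenous transcription-factor activity is sensed in HepG2 cells through transfected cis-promoter reporter constructs. After 24 h dosing, reporter transcripts are quantified by RT-PCR and capillary electrophoresis. Gain or loss of signal is fitted relative to DMSO.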

[12] = ATG_TGFb_CIS: Attagene CIS-FACTORIAL HepG2 Assay for human Transforming Growth Factor (TGF) (AID 2282967); conditions: HepG2 Attagene CIS TGFb reporter, mRNA transcription; actives raise or lower the signal
In short: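 After a 24-hour incubation with compound, transfected HepG2 cells were lysed for RNA; reporter cDNA was amplified, fluorescently end-labeled and separated by CE. DMSO served as baseline for bidirectional fits.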

[13] = ATG_VDRE_CIS: Attagene CIS-FACTORIAL HepG2 Assay for human Vitamin D Receptor Element (VDRE) (AID 2282968); conditions: HepG2 VDRE cis-reporter transcription, actives raise or lower the signal
In short: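 Transfected HepG2 reporter cells, chemical treatment 24 h. RNA isolated, cDNA amplified with reporter-specific primers, products analysed by capillary electrophoresis. Endpoint fitted in both directions versus DMSO.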

[14] = target: Nuclear receptor subfamily 1 group I member 3 (Homo sapiens) (UniProt Q14994); test: ATG_CAR_TRANS: Attagene TRANS-FACTORIAL HepG2 Assay for human Constitutive Androstane Receptor (CAR) (AID 2282969; active = hit-call score of the fitted dose curve at least 0.9, where 1 is the maximum;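 also: activators raise reporter mRNA above DMSO so AC50 marks induction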); conditions: HepG2 Attagene TRANS-FACTORIAL CAR reporter
In short: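 Steps: transient transfection of HepG2 with multiple GAL4-UAS reporter units; 24 h compound incubation; RNA isolation, RT-PCR, 6-FAM primer extension, HpaI digest; capillary electrophoresis. Gain-of-signal relative to DMSO negative control.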

[15] = target: Estrogen receptor (Homo sapiens) (UniProt P03372); test: ATG_ERa_TRANS: Attagene TRANS-FACTORIAL HepG2 Assay for human Estrogen Receptor alpha (ERa) (AID 2282970; active = hit-call score of the fitted dose curve at least 0.9, where 1 is the maximum); conditions: HepG2 Attagene TRANS ERa GAL4 reporter, mRNA
In short: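 Transfected HepG2 cells carrying GAL4-UAS-driven reporter units were dosed for 24 hours. Total RNA was reverse-transcribed, reporter sequences PCR-amplified, FAM-labelled, HpaI-digested and resolved by capillary electrophoresis. Increases over DMSO control defined activity.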

[16] = target: Steroid hormone receptor ERR1 (Homo sapiens) (UniProt P11474); test: ATG_ERRa_TRANS: Attagene TRANS-FACTORIAL HepG2 Assay for human Estrogen-Related Receptor alpha (ERRa) (AID 2282971; active = hit-call score of the fitted dose curve at least 0.9, where 1 is the maximum); conditions: HepG2 Attagene TRANS reporter, ERRa transactivation
In short: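 HepG2 cells were transiently transfected with multiple GAL4-UAS reporter units, then dosed with compound for 24 h. Total RNA was reverse-transcribed, reporter cDNA PCR-amplified and fluorescently labelled, and fragments resolved by capillary electrophoresis; induction was compared with DMSO.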

[17] = target: X-box-binding protein 1 (Homo sapiens) (UniProt P17861); test: ATG_Xbp1_CIS: Attagene CIS-FACTORIAL HepG2 Assay for human X-box Binding Protein 1 (XBP1) (AID 2282972); conditions: HepG2 XBP1 cis-element reporter, Attagene multiplex; actives raise or lower the signal
In short: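 Read-out: fluorescent reporter mRNA fragments resolved by capillary electrophoresis after RT-PCR. Human HepG2 liver cells carried transfected cis-promoter reporter units and were exposed to chemicals for 24 hours. Gain or loss of signal fitted relative to DMSO baseline.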

[18] = target: Androgen receptor (Homo sapiens) (UniProt P10275); test: ATG_AR_TRANS: Attagene TRANS-FACTORIAL HepG2 Assay for human Androgen Receptor (AR) (AID 2282973; active = hit-call score of the fitted dose curve at least 0.9, where 1 is the maximum); conditions: HepG2 Attagene TRANS-FACTORIAL AR reporter transcription
In short: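 Transfected HepG2, 24 h treatment, chimeric NR-Gal4 driving GAL4-UAS reporters. mRNA induction by RT-PCR/capillary electrophoresis fluorescence; DMSO as negative control and baseline.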

[19] = ATG_M_19_TRANS: Attagene TRANS-FACTORIAL HepG2 Assay for M19 Transcription Factor (Internal Marker) (AID 2282974; active = hit-call score of the fitted dose curve at least 0.9, where 1 is the maximum); conditions: HepG2 Attagene TRANS-FACTORIAL M19 internal marker reporter
In short: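 HepG2 transiently transfected with GAL4-UAS multiplex reporter constructs, exposed 24 h; reporter RNA quantified by RT-PCR, 6-FAM labeling, HpaI digestion and capillary electrophoresis; internal background marker fitted upward versus DMSO.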

[20] = ATG_RORE_CIS: Attagene CIS-FACTORIAL HepG2 Assay for human RAR-related Orphan Receptor Element (RORE) (AID 2282959); conditions: HepG2 Attagene cis-factorial RORE reporter, mRNA; actives raise or lower the signal
In short: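 HepG2 cells carrying transiently transfected cis-regulated reporter units; RORE-driven reporter mRNA quantified 24 h post-dosing by RT-PCR, 6-FAM primer extension, HpaI digestion and capillary electrophoresis. Bidirectional fit versus DMSO.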

Measured: AC50

Chain of Signal transducer and activator of transcription 3 (Homo sapiens) (P40763 whole entry, looked up): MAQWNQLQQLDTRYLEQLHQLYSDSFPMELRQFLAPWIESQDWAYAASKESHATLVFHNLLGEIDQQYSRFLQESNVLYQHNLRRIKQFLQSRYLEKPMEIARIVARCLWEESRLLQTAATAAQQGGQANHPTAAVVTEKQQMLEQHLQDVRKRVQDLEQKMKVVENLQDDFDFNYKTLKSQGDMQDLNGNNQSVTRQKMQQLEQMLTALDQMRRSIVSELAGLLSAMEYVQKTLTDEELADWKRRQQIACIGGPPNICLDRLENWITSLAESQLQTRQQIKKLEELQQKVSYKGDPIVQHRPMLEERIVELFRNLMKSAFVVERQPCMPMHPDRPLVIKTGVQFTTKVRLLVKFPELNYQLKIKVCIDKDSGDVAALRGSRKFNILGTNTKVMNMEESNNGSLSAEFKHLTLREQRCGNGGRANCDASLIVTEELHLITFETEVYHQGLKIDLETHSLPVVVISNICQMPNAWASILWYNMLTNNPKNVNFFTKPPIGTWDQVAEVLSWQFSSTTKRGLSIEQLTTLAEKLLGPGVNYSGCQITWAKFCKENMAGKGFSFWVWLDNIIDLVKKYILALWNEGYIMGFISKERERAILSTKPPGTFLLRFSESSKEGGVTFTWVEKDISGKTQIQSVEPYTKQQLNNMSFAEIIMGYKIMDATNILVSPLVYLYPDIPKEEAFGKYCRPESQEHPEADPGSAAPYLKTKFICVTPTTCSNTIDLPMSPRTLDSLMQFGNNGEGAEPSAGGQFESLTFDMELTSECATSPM
Chain of Transcription factor Sp1 (Homo sapiens) (P08047 whole entry, looked up): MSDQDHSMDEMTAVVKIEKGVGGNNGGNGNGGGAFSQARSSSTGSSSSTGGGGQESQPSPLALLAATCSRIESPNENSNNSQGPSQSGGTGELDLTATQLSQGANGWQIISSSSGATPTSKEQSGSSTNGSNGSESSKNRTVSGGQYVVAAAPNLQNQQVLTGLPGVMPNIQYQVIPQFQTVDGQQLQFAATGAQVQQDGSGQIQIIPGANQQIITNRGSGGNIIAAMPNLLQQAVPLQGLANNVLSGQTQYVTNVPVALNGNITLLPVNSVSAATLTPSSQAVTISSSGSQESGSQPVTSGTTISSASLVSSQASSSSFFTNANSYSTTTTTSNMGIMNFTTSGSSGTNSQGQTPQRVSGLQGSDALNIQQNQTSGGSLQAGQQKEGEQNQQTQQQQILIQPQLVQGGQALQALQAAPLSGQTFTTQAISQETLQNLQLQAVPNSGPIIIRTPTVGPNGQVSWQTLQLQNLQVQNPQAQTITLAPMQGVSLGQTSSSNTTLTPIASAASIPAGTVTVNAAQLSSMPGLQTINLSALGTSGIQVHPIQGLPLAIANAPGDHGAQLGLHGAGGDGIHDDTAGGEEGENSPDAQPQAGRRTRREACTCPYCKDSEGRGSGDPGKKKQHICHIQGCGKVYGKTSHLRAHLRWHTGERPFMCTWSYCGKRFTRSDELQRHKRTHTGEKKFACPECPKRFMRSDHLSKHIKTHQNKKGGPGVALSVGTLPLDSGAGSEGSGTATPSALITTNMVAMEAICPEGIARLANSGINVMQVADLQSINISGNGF
Chain of Nuclear receptor subfamily 1 group I member 3 (Homo sapiens) (Q14994 whole entry, looked up, the tested form may be a part): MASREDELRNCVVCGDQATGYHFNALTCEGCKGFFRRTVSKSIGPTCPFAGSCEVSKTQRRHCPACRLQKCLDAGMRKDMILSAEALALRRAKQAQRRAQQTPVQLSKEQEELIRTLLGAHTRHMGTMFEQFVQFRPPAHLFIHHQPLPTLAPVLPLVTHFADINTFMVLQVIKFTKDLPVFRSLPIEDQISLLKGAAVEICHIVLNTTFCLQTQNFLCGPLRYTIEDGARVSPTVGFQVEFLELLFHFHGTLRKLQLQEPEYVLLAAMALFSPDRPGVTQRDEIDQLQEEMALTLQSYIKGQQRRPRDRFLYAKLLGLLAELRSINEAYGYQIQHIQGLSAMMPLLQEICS
Chain of X-box-binding protein 1 (Homo sapiens) (P17861 whole entry, looked up, the tested form may be a part): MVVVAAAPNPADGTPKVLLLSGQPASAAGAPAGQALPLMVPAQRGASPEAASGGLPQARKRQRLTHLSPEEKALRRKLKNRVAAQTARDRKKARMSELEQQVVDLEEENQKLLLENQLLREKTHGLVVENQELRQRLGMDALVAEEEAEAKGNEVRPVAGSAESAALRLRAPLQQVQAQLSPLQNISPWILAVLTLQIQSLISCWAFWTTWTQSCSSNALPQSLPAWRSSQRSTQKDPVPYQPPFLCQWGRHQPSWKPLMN
Chain of Paired box protein Pax-6 (Homo sapiens) (P26367 whole entry, looked up): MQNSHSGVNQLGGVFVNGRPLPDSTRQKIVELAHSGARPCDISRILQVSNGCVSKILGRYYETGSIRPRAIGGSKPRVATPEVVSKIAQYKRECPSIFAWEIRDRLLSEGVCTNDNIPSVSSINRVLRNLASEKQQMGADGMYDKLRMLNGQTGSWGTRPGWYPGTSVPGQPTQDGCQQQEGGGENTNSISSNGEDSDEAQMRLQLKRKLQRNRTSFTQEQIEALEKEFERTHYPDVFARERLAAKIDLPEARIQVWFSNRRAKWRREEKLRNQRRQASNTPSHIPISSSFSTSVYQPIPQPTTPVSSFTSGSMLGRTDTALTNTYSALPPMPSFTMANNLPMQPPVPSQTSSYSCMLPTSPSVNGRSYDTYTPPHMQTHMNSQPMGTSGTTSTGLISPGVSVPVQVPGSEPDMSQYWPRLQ
Chain of Estrogen receptor (Homo sapiens) (P03372 whole entry, looked up, the tested form may be a part): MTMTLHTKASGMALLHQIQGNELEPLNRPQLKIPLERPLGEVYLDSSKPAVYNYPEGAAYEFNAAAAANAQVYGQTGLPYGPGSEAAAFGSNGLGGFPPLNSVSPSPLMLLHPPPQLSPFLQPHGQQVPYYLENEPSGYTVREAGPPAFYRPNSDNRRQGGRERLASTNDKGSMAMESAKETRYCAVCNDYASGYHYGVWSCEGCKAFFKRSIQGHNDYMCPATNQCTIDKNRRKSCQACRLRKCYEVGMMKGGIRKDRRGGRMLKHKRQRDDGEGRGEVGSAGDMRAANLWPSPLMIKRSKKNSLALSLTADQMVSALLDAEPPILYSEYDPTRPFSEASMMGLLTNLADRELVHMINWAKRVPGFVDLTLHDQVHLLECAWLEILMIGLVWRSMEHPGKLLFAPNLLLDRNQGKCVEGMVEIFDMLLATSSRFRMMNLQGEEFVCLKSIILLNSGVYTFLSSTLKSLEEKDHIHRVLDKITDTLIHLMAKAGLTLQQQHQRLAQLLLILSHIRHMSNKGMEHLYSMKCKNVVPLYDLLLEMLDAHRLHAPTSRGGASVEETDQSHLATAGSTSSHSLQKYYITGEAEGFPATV
Chain of Androgen receptor (Homo sapiens) (P10275 whole entry, looked up, the tested form may be a part): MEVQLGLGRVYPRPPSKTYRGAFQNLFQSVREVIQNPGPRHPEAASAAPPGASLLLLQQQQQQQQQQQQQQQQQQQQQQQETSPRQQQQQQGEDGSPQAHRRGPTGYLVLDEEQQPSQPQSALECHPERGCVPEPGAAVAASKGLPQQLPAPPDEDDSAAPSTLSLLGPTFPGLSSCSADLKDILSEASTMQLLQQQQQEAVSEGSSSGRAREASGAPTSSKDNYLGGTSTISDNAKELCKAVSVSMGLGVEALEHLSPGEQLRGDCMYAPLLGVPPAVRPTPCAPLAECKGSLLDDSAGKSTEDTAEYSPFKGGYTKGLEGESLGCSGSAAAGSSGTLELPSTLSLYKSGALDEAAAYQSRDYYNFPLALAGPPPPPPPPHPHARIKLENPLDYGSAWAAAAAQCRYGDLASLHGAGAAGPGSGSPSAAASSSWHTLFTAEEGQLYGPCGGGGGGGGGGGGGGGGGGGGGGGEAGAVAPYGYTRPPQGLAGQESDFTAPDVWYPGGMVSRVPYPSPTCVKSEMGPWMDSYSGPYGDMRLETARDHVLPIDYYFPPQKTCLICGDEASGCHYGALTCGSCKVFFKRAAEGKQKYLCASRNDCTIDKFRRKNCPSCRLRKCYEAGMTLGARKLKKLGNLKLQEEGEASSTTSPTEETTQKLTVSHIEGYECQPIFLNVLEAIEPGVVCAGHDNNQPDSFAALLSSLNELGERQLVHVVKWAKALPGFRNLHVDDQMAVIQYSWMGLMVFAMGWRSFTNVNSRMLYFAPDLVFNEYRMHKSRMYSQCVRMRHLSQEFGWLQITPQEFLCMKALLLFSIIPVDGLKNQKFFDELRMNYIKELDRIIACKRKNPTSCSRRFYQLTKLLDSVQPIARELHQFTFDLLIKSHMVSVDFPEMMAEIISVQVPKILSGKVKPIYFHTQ
Chain of Steroid hormone receptor ERR1 (Homo sapiens) (P11474 whole entry, looked up, the tested form may be a part): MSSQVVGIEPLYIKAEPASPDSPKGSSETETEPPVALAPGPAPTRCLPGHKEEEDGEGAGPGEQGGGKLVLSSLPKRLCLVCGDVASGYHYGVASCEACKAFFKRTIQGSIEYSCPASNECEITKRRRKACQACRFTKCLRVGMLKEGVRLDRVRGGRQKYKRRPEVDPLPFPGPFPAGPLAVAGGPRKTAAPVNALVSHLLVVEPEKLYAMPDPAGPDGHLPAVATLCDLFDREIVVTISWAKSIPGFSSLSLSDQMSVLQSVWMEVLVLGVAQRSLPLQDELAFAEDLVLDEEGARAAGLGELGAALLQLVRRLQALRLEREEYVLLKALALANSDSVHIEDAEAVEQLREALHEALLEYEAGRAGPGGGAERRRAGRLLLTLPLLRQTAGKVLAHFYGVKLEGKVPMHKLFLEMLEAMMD

CCCCOCN(C(=O)CCl)c1c(CC)cccc1CC
active: [1] 0.888 µM | [3] 0.265 µM | [13] 0.5 µM
not listed: [20]
inactive: all other assays above

CCN(CC)C(=O)C(C)Oc1cccc2ccccc12 (stereo unspecified)
active: [1] 0.949 µM | [3] 0.163 µM | [4] 50 µM | [20] 28 µM | [7] 28.8 µM | [15] 29.8 µM
not listed: [13] | [16] | [18]
inactive: all other assays above

Cc1ccc(N=CN(C)C=Nc2ccc(C)cc2C)c(C)c1
not listed: [4] | [15] | [16] | [18] | [19]
inactive: all other assays above
